Test results as given in PubChem BioAssay (EPA / NIEHS).
Active and inactive are the calls of the source. Rule for the calls: active = hit-call score of the fitted dose curve at least 0.9, where 1 is the maximum; inactive = score below 0.9.

Molecular target: Bile acid receptor (Homo sapiens) (UniProt Q96RI1)
Assay: ATG_IR1_CIS: Attagene CIS-FACTORIAL HepG2 Assay for human Nuclear Receptor Subfamily 1 Group H Member 4 (NR1H4), IR1 submotif (AID 2282946)
Conditions: IR1 reporter transcription, actives raise or lower the signal
Procedure: ATG_CIS is a cell-based, multiplexed-readout assay that uses HepG2, a human liver cell line, with measurements taken at 24 hours after chemical dosing in a 24-well plate.ATG_IR1_CIS is one of 52 assay component(s) measured or calculated from the ATG_CIS assay. It is designed to make measurements of mRNA induction, a form of inducible reporter, as detected with fluorescence intensity signals by Reverse transcription polymerase chain reaction (RT-PCR) and Capillary electrophoresis technology.Data from the assay component ATG_IR1_CIS was analyzed into 1 assay endpoint. This assay endpoint, ATG_IR1_CIS, was analyzed with bidirectional fitting relative to DMSO as the negative control and baseline of activity. Using a type of inducible reporter, measures of mRNA for gain or loss-of-signal activity can be used to understand the reporter gene at the transcription factor-level as they relate to the gene NR1H4. Furthermore, this assay endpoint can be referred to as a primary readout, because this assay has produced multiple assay endpoints where this one serves a reporter gene function. To generalize the intended target to other relatable targets, this assay endpoint is annotated to the nuclear receptor intended target family, where the subfamily is non-steroidal.
Human liver HepG2 cells are transiently transfected with multiple reporter transcription units (MRTUs) in 6-well plates using FuGene 6 reagent (Roche; 3 ml FuGene/1 mg DNA). The MRTU constructs are regulated by a cis-regulating element (promoter). […] A major difference between the CIS and TRANS system is that in CIS activities of endogenous TFs are measured, whereas the TRANS assay evaluates changes in activities of exogenous, chimeric NR-Gal4 proteins. […] At the end of 24 hour incubation, total RNA was isolated using TriZol reagent (Invitrogen). The isolated RNA is then reverse-transcribed using oligo(dT) primer and Mo-MLV reverse transcriptase (Invitrogen) with DNAse I (Ambion) treatment for 30 min. The one-tenth of the produced cDNA was amplified by PCR using Taq DNA polymerase (Invitrogen) and two reporter sequence-specific primers. The PCR products were fluorescently labeled by primer extension with 6-arboxyfluorescein (6-FAM) 5'-labeled reporter sequence-specific primer (2 min at 95 C, 20 s at 68 C and 10 min at 72 C) and these products were digested with 5U of HpaI (New England Biolabs) for 2h at 37 C. The fragments were purified using Qiaquick PCR columns (Qiagen), analyzed on an ABI 3130xL genetic analyzer (Applied Biosystems) with peak positions identified by using a set of X-rhodamine (ROX)-labeled MapMarker1000 molecular weight standards (BioVentures). The raw capillary electrophoresis data was processed using Attagraph software (Attagene).

Bile acid receptor (Homo sapiens), sequence (Q96RI1 whole entry, looked up): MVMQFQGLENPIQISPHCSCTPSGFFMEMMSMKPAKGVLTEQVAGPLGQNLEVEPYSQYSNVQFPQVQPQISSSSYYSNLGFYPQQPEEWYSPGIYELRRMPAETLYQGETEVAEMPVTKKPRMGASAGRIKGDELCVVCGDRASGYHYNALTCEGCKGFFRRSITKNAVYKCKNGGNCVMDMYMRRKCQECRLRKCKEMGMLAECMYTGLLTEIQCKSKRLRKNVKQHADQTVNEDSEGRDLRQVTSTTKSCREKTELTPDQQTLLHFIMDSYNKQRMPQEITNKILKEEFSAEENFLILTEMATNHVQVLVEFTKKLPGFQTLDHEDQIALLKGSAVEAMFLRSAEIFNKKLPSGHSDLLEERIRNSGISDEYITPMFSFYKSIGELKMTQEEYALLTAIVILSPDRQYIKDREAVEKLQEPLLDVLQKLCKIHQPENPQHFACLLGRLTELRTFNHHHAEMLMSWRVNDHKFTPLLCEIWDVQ

Row | Structure (SMILES) | outcome | AC50
1 | COC(=O)NC(=S)Nc1ccccc1NC(=S)NC(=O)OC | inactive | –
2 | CO/N=C(/C1=NOCCO1)c1ccccc1Oc1ncnc(Oc2ccccc2Cl)c1F | inactive | –
3 | O=P(O)(O)CCCl | inactive | –
4 | CCOc1nc(F)cc2nc(S(=O)(=O)Nc3c(Cl)cccc3Cl)nn12 | inactive | –
5 | CN=C=S | inactive | –
6 | OC(c1ccc(Cl)cc1)(c1ccc(Cl)cc1)C(Cl)(Cl)Cl | inactive | –
7 | CC1(C)C(C(=O)OC(C#N)c2cccc(Oc3ccccc3)c2)C1(C)C (configuration not stated) | inactive | –
8 | CC(C)C1(C)N=C(c2ncccc2C(=O)O)NC1=O (configuration not stated) | inactive | –
9 | CCCCOCN(C(=O)CCl)c1c(CC)cccc1CC | inactive | –
10 | CNC(=O)Oc1cccc2ccccc12 | inactive | –
11 | Clc1cccc(C(Cl)(Cl)Cl)n1 | inactive | –
12 | CCOc1cc(C(C)(C)C)ccc1C1COC(c2c(F)cccc2F)=N1 (configuration not stated) | inactive | –
13 | COCc1cnc(C2=NC(C)(C(C)C)C(=O)N2)c(C(=O)O)c1 (configuration not stated) | inactive | –
14 | CCCCC(O)(Cn1cncn1)c1ccc(Cl)cc1Cl (configuration not stated) | – | 91.3 µM (active)
15 | O=C(O)c1c(Cl)ccc2cc(Cl)cnc12 | inactive | –
16 | Cc1c(COC(=O)[C@@H]2[C@H](/C=C(\Cl)C(F)(F)F)C2(C)C)cccc1-c1ccccc1 | inactive | –
17 | COP(=S)(OC)Oc1ccc([N+](=O)[O-])c(C)c1 | inactive | –
18 | CC(C)=CC1C(C(=O)OCc2coc(Cc3ccccc3)c2)C1(C)C (configuration not stated) | inactive | –
19 | COc1cc(OC)nc(NC(=O)NS(=O)(=O)c2ncccc2OCC(F)(F)F)n1 | inactive | –
20 | CCNC(=O)NC(=O)C(C#N)=NOC | inactive | –
21 | COCC(=O)N(c1c(C)cccc1C)C(C)C(=O)OC (configuration not stated) | inactive | –
22 | CCC(C)n1c(=O)[nH]c(C)c(Br)c1=O (configuration not stated) | inactive | –
23 | CS(=O)(=O)c1ccc(C(=O)C2C(=O)CCCC2=O)c([N+](=O)[O-])c1 | inactive | –
24 | Cc1nc(N(C)C)nc(OC(=O)N(C)C)c1C | inactive | –
25 | CCN(CC)C(=O)C(C)Oc1cccc2ccccc12 (configuration not stated) | inactive | –
26 | COc1ccc(-c2ccccc2)cc1NNC(=O)OC(C)C | inactive | –
27 | COCC(C)N(C(=O)CCl)c1c(C)csc1C (configuration not stated) | inactive | –
